# Experimental data: article PMC7862700, “An all-to-all approach to the identification of sequence-specific readers for epigenetic DNA modifications on cytosine”
# How the values were obtained:
# Assay in all cases: DAPPL (digital affinity profiling via proximity ligation, sequencing); 10 mM Tris-HCl pH 7.5, 50 mM NaCl, 1 mM DTT, 4% glycerol, room temperature, 30 min; GST-TFs on glutathione beads, 16-mer random dsDNA library, 0.1% formaldehyde crosslink after washing; high values mean tight binding
# Conditions in all cases: protein: recombinant; tags: N-terminal GST; dsDNA, one strand shown
# FLI1 = target: T1, FLI1 (Homo sapiens, UniProt Q01543 1-452)
# T1 sequence: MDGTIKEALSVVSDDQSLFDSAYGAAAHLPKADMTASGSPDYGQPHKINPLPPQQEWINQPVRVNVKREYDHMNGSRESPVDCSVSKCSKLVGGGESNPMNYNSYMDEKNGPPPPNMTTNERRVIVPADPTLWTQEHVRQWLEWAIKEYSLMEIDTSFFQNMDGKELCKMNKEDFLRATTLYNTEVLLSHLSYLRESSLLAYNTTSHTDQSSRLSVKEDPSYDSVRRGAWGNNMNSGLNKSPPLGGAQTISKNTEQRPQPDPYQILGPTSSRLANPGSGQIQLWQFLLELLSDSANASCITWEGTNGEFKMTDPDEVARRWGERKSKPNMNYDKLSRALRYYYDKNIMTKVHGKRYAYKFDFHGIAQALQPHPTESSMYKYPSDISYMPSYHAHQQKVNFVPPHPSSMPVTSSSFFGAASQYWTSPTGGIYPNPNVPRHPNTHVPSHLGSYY
# Procedure, shortened: (§1)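 Yeast served to express human transcription factors as GST fusions, which were then captured on glutathione beads and labelled with DNA barcodes. Pooled with a tag-only sample, they were incubated with 200 nmole of a 16-mer random double-stranded DNA library for 30 min at room temperature in Tris/NaCl/DTT/glycerol buffer, washed, crosslinked with 0.1% formaldehyde, ligated by proximity, amplified by PCR and sequenced. Dividing each hexamer's read frequency for a factor by its frequency for the tag-only sample gives the binding signal.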
# ELK1 = target: T2, ELK1 (Homo sapiens, UniProt P19419 1-428)
# T2 sequence: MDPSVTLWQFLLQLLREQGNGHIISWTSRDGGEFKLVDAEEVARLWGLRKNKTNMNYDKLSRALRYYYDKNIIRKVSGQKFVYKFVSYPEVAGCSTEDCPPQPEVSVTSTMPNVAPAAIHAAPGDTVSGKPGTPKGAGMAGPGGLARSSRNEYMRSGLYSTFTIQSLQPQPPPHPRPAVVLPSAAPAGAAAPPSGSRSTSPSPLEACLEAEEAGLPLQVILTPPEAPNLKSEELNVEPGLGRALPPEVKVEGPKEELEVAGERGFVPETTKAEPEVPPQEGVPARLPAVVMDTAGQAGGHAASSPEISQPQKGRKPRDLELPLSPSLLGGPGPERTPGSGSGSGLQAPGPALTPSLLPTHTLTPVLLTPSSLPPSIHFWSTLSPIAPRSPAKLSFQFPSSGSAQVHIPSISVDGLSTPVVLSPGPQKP
# Procedure, shortened: as §1
# ERG = target: T3, ERG (Homo sapiens, UniProt P11308 1-479)
# T3 sequence: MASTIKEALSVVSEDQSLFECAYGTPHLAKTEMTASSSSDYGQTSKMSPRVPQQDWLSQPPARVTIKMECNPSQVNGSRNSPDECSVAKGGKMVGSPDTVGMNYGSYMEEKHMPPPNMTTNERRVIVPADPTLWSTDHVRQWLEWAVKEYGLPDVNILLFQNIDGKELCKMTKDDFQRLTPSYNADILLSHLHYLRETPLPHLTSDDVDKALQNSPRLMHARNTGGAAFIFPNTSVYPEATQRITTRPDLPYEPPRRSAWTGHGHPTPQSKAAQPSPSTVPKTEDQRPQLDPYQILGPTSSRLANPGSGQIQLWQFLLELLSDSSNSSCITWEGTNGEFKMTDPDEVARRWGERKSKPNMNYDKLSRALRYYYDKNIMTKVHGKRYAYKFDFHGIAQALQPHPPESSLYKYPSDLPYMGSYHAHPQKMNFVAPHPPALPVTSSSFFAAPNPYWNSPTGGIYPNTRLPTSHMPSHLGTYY
# Procedure, shortened: as §1
# ELF1 = ELF1 (Homo sapiens, UniProt P32519 1-619)
# Procedure, shortened: as §1
# EHF = target: T4, EHF (Homo sapiens, UniProt Q9NZC4 1-300)
# T4 sequence: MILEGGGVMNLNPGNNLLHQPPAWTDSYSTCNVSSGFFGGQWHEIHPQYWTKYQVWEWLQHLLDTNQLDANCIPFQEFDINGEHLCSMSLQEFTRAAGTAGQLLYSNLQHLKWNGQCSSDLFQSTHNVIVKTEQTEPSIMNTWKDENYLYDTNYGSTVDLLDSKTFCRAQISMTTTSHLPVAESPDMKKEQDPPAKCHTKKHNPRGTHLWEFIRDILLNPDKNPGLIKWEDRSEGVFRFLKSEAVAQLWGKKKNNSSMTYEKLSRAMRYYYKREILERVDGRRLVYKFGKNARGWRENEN
# Procedure, shortened: as §1
# SPIB = SPIB (Homo sapiens, UniProt Q01892 1-262)
# Procedure, shortened: as §1
# ELK3 = target: T5, ELK3 (Homo sapiens, UniProt P41970 1-407)
# T5 sequence: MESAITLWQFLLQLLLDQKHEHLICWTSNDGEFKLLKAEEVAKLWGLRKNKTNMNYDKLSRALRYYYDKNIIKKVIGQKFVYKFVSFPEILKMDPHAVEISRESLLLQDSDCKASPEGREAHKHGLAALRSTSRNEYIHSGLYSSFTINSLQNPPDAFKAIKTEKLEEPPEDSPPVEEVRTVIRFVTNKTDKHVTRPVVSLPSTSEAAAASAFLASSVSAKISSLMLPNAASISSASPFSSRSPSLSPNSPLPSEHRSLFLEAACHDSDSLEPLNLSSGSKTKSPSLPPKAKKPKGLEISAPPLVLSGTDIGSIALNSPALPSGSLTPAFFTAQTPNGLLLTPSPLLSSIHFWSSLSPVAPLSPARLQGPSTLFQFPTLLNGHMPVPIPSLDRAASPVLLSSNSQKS
# Procedure, shortened: as §1
# SPIC = target: T6, SPIC (Homo sapiens, UniProt Q8N5J4 1-248)
# T6 sequence: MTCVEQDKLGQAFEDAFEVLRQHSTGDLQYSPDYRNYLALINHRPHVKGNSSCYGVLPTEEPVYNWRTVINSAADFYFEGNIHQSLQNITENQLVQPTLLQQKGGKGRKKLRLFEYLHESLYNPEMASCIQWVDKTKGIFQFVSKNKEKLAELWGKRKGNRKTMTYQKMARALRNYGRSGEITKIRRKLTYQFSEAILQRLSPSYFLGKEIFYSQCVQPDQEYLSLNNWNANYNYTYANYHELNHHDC
# Procedure, shortened: as §1
# ELF4 = ELF4 (Homo sapiens, UniProt Q99607 1-663)
# Procedure, shortened: as §1
# ELK4 = target: T7, ELK4 (Homo sapiens, UniProt P28324-2 1-405)
# T7 sequence: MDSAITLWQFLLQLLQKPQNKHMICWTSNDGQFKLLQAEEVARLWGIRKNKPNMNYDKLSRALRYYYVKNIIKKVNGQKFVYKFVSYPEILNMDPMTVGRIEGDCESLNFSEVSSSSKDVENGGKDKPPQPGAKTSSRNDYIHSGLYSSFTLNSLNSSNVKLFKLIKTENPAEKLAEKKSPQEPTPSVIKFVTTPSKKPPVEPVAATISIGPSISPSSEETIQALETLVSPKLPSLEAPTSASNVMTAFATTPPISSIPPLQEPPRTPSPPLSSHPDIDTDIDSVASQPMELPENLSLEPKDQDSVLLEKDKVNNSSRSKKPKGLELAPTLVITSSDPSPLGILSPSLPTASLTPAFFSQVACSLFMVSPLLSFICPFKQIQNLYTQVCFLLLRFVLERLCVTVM
# Procedure, shortened: as §1
# ETV1 = ETV1 (Homo sapiens, UniProt P50549 1-477)
# Procedure, shortened: as §1
# ERF = target: T8, ERF (Homo sapiens, UniProt P50548 1-548)
# T8 sequence: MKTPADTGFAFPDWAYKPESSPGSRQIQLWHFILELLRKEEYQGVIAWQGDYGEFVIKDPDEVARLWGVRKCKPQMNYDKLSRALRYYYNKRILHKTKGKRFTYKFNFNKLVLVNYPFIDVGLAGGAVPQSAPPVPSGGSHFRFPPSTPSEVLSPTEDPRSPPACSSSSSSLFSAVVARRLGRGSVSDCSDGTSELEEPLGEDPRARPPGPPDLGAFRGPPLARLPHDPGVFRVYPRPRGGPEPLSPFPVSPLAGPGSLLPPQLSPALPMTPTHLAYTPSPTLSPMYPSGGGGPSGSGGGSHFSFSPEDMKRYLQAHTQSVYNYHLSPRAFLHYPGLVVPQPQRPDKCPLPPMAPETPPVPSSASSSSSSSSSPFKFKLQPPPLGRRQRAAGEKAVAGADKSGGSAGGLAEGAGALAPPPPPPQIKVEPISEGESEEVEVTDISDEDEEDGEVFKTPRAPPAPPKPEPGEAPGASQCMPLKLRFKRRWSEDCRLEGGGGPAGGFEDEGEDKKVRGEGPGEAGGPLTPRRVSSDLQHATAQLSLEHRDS
# Procedure, shortened: as §1
# ETV3L = target: T9, ETV3L (Homo sapiens, UniProt Q6ZN32 1-361)
# T9 sequence: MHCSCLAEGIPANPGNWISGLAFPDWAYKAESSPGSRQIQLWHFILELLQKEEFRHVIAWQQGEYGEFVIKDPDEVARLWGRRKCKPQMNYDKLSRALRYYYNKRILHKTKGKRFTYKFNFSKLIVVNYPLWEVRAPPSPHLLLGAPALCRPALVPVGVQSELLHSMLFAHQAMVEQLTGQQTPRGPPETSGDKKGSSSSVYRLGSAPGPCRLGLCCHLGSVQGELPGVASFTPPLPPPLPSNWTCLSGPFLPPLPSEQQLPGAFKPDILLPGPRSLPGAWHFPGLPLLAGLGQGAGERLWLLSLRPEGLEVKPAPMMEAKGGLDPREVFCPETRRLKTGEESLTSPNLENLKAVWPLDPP
# Procedure, shortened: as §1
# ETS2 = target: T10, ETS2 (Homo sapiens, UniProt P15036 1-469)
# T10 sequence: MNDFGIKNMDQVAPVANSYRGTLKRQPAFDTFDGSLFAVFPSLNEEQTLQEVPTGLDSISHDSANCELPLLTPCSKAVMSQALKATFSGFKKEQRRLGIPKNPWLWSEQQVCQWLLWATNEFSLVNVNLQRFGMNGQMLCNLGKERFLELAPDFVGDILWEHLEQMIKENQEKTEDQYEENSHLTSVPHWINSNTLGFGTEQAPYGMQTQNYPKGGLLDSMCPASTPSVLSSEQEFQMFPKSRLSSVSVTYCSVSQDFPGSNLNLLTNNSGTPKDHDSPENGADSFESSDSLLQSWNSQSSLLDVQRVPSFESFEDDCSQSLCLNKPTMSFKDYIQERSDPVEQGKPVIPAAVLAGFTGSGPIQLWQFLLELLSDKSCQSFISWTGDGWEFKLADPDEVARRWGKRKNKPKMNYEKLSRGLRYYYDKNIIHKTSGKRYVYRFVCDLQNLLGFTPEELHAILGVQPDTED
# Procedure, shortened: as §1
# ETV6 = ETV6 (Homo sapiens, UniProt P41212 1-452)
# Procedure, shortened: as §1
# ETV2 = target: T11, ETV2 (Homo sapiens, UniProt O00321 1-342)
# T11 sequence: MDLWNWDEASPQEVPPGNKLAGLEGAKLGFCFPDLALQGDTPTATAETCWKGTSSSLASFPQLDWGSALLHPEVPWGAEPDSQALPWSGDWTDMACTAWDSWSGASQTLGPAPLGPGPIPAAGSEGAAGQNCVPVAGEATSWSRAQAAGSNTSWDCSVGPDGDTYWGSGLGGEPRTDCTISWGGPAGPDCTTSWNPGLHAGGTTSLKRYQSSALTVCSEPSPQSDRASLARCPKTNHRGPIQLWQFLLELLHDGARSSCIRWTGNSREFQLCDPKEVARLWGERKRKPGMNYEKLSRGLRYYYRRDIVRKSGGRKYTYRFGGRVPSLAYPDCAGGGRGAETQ
# Procedure, shortened: as §1
# ELF3 = target: T12, ELF3 (Homo sapiens, UniProt P78545 1-371)
# T12 sequence: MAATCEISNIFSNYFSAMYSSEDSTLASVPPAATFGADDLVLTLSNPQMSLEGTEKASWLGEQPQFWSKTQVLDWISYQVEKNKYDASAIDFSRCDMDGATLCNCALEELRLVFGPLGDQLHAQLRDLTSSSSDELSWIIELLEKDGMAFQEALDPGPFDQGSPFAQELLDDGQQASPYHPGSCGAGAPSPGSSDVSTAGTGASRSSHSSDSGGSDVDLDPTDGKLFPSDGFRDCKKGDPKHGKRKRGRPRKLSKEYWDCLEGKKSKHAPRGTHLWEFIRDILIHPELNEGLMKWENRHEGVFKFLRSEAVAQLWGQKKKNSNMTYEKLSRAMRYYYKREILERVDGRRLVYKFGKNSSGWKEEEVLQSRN
# Procedure, shortened: as §1
# Sequence of ELF4 (Q99607 whole entry): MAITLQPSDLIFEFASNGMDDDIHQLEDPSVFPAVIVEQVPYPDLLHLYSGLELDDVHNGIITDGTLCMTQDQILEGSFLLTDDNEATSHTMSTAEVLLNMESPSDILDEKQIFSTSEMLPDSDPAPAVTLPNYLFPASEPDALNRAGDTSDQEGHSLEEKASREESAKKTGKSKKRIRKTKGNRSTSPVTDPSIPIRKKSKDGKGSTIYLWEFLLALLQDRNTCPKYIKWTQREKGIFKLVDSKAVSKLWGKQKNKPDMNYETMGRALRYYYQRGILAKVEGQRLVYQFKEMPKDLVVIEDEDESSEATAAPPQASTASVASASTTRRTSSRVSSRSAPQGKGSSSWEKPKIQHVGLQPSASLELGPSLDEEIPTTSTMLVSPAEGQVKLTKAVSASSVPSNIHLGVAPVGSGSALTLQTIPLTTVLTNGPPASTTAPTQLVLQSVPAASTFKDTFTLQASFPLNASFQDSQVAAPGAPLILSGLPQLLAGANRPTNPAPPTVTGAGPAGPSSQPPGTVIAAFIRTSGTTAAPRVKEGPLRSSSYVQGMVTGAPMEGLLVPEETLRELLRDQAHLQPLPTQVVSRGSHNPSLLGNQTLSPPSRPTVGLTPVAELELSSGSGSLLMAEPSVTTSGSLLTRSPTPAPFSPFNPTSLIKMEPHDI
# Sequence of ETV6 (P41212 whole entry): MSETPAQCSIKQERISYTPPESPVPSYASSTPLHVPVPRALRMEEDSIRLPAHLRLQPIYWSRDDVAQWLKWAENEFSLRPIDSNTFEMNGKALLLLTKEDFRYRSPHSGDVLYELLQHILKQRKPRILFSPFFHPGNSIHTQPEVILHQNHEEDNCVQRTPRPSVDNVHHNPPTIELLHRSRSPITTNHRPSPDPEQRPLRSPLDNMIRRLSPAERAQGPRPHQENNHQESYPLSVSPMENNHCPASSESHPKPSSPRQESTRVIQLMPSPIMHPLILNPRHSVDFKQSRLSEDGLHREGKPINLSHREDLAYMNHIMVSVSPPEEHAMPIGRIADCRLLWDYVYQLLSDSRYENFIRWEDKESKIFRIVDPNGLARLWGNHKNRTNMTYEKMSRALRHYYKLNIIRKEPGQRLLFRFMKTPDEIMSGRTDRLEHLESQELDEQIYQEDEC
# Sequence of ELF1 (P32519 whole entry): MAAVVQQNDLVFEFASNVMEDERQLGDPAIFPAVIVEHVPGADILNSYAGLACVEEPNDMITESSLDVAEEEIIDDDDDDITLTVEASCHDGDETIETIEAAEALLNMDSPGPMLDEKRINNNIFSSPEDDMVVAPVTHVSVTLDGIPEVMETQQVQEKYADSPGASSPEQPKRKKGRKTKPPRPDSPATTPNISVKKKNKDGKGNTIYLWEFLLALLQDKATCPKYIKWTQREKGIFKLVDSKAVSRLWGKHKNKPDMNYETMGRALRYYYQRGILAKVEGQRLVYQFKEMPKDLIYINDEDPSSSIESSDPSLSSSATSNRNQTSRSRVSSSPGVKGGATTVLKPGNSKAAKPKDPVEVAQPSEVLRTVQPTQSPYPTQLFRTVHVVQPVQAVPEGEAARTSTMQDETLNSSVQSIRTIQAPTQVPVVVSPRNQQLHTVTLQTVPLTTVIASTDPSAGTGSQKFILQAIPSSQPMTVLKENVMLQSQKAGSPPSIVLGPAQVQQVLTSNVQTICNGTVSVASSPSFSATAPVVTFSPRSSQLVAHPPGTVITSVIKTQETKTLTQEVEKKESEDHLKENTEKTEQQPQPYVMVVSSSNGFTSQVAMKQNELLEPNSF
# Sequence of SPIB (Q01892 whole entry): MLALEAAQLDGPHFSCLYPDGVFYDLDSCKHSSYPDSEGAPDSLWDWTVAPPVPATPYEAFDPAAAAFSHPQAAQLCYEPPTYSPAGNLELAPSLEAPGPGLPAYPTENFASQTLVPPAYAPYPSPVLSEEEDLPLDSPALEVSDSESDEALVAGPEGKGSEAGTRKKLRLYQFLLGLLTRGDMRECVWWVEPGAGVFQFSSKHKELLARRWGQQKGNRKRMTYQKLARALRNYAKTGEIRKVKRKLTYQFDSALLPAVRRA
# Sequence of ETV1 (P50549 whole entry): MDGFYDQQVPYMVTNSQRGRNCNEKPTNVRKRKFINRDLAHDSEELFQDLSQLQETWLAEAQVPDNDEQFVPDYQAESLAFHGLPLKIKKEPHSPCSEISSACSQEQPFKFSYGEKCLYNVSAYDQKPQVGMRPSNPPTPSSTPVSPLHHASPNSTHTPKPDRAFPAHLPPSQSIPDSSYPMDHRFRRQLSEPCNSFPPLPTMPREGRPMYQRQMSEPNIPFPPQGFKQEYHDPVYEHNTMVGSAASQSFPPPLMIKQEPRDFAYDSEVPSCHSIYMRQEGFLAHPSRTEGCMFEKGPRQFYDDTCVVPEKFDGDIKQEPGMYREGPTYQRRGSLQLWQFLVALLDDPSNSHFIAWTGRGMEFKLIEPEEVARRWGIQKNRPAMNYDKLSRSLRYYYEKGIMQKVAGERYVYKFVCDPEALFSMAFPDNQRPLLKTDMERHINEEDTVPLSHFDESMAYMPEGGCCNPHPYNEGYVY
sequence,measurement,setting,value
TGGTTG,binding signal,FLI1,"1.04 fold enrichment (6-mer frequency, TF over GST control)"
same,binding signal,ELK1,"1.02 fold enrichment (6-mer frequency, TF over GST control)"
same,binding signal,ERG,"1.01 fold enrichment (6-mer frequency, TF over GST control)"
same,binding signal,ELF1,"1.02 fold enrichment (6-mer frequency, TF over GST control)"
same,binding signal,EHF,"1.02 fold enrichment (6-mer frequency, TF over GST control)"
same,binding signal,SPIB,"1.08 fold enrichment (6-mer frequency, TF over GST control)"
same,binding signal,ELK3,"1.03 fold enrichment (6-mer frequency, TF over GST control)"
same,binding signal,SPIC,"1.08 fold enrichment (6-mer frequency, TF over GST control)"
same,binding signal,ELF4,"1.03 fold enrichment (6-mer frequency, TF over GST control)"
same,binding signal,ELK4,"1.09 fold enrichment (6-mer frequency, TF over GST control)"
same,binding signal,ETV1,"1.05 fold enrichment (6-mer frequency, TF over GST control)"
same,binding signal,ERF,"1.1 fold enrichment (6-mer frequency, TF over GST control)"
same,binding signal,ETV3L,"1.03 fold enrichment (6-mer frequency, TF over GST control)"
same,binding signal,ETS2,"1.08 fold enrichment (6-mer frequency, TF over GST control)"
same,binding signal,ETV6,"1 fold enrichment (6-mer frequency, TF over GST control)"
TAAGTC,binding signal,FLI1,"1 fold enrichment (6-mer frequency, TF over GST control)"
CGCTAA,binding signal,FLI1,"1.01 fold enrichment (6-mer frequency, TF over GST control)"
same,binding signal,ELK1,"1.05 fold enrichment (6-mer frequency, TF over GST control)"
same,binding signal,ELK3,"1 fold enrichment (6-mer frequency, TF over GST control)"
same,binding signal,ETV2,"1.09 fold enrichment (6-mer frequency, TF over GST control)"
same,binding signal,ELF3,"1 fold enrichment (6-mer frequency, TF over GST control)"
same,binding signal,ETV3L,"1 fold enrichment (6-mer frequency, TF over GST control)"
